Source: PubChem (several laboratories)
Rows were chosen to be rich in hits. Some 2.1% of all compounds tested hit in one or more screens of this group.
Measles CPE: compounds protecting cells from measles virus cytopathic effect, primary screen, measles RdRp inhibitor project, single point, MLSMR library, absorbance; Measles virus-infected cells, CPE protection; protection (pct of control), % at 4 µM; 1.5% of 140,000 active; AID 841, 2007; in the data active = protection mostly above about 24%, no sharp cut-off; inactive = mostly below about 26%
NFkB transloc inh: inhibitors of IL-1B driven NFkB p65 nuclear import, primary screen, imaging, HUVEC, IL-1B stimulus, high-content imaging. HUVEC IL-1B NFkB p65 nuclear translocation imaging. inhibition, % at 2 µM. 0.43% of 94,000 active;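 active = inhibition above about 30% together with a positive call from visual inspection of the well image, limit read from the data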;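 also: nuclear over cytoplasmic p65 intensity ratio measured by imaging; 0% = IL-1B stimulated DMSO wells and 100% = unstimulated DMSO wells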
IL1B NFkB pot: enhancers of NFkB p65 translocation in HUVEC – imaging, IL-1B stimulus, high-content imaging, primary screen | HUVEC IL-1B NFkB p65 nuclear translocation imaging | activation, % at 2 µM | 0.3% of 94,000 active;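 active = activation above 40%, about the mean plus 3 SD, also judged a hit on visual image review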;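 also: percent activation is computed from the nuclear over cytoplasmic p65 intensity ratio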
IL1B cytotox: cytotoxicity in IL-1B stimulated HUVEC, primary screen, cytotoxicity control for IL-1B NFkB translocation project, imaging, Hoechst nuclear count, IL-1B stimulus; HUVEC cell count loss; cell count reduction, % at 2 µM; 0.41% of 94,000 active;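 active = cell count reduction more than 3 SD above the screen-wide mean, cut at about 70% in these data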;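 also: normalized per plate to untreated control cells as the no-loss baseline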
* = called active by the depositor; ? = inconclusive; . = not tested or not shown.

SMILES	Measles CPE	NFkB transloc inh	IL1B NFkB pot	IL1B cytotox
CC(C)C(OC(=O)c1nsc(Cl)c1Cl)C(=O)NCc1ccc2c(c1)OCO2 (stereo not given)	8.6	-4.7	-95.8	85.7*
O=C(/C=C/c1ccccc1)Nn1c(-c2cccc([N+](=O)[O-])c2)nc2ccccc2c1=O	11.4	.	.	.
COc1ccc(OCc2nc(N)nc(Nc3ccc(C)cc3)n2)cc1	2.1	13.0	-13.0	3.0
COc1ccc(S(=O)(=O)N(C)CC(=O)Nc2ccc3c(c2)OCO3)cc1OC	9.0	6.6	-6.6	81.4*
C/C(=N\NC(=O)C1CC1(C)c1ccccc1)c1ccco1 (stereo not given)	70.8*	.	.	.
NS(=O)(=O)c1cccnc1Nc1cccc(Cl)c1Cl	27.6	-13.1	13.1	6.0
CCOc1ccc(Nc2cc(C)nc(N3CCOCC3)n2)cc1	4.1	10.0	-10.0	20.4
CCOc1ccc(C(=O)CC(=O)C(=O)NCCc2ccc(OC)c(OC)c2)cc1	37.9*	.	.	.
CCc1cccc2c(C(=O)COC(=O)c3ccc(O)cc3)c[nH]c12	12.8	.	.	.
CNc1cc(CSC)nc(SCc2ccc(Cl)cc2Cl)n1	26.4*	2.9	-2.9	-3.3
CC1(C)Cc2c(c(-c3ccccc3)[nH]c(=O)c2C#N)CO1	13.2	3.1	-3.1	3.5
Cc1cc(C(=O)N/N=C/c2cccn2C)no1	43.3*	.	.	.
CC(C)COC(=O)n1c(SCC(=O)N(C)C)nc2ccccc21	8.5	-4.0	4.0	-2.6
Cn1c(N)c(C(=O)COC(=O)c2cc(S(=O)(=O)N3CCCCC3)ccc2Cl)c(=O)n(C)c1=O	26.8*	.	.	.
O=C(c1ccc2ccccc2c1)N1CCN(c2ccc([N+](=O)[O-])c(N3CCOCC3)c2)CC1	3.9	-44.9	44.9*	-33.3
C[N+]1(C)CC2([N+](=O)[O-])CC=C(Oc3ccccc3)C([N+](=O)[O-])(C2)C1 (stereo not given)	19.3	.	.	.
Cn1c(=O)c(=O)n(C)c2cc(S(=O)(=O)Nc3ccc4c(c3)OCCO4)ccc21	17.9	3.8	-3.8	-10.6
COc1ccc(Br)c2oc(SC)cc(=O)c12	8.8	.	.	.
O=C(COc1ccc(C(F)(F)F)cc1[N+](=O)[O-])Nc1cccc(C(F)(F)F)c1	50.1*	.	.	.
Cn1cnc2cc(NS(=O)(=O)c3ccc(Br)cc3)ccc21	10.7	-6.3	6.3	-1.0
CN1CCN(CCC(=O)N/N=C/c2cc([N+](=O)[O-])ccc2O)CC1	2.4	.	.	.
CCOc1ccc(S(=O)(=O)NCCC(=O)OC(C)C(=O)N2CCc3ccccc32)cc1 (stereo not given)	53.5*	-7.6	7.6	1.4
Cn1c(=O)c2c(nc(SCC(=O)NCc3ccc4c(c3)OCO4)n2Cc2ccccc2)n(C)c1=O	3.8	-18.5	18.5	-141.7
CCOC(=O)c1[nH]c2ccccc2c1NC(=O)c1ccc(S(=O)(=O)N2CCCC2)cc1	21.1*	.	.	.
O=C(NCc1ccc(Cl)cc1)c1noc2c1CCCCC2	21.1	.	.	.
SMILES	Measles CPE	NFkB transloc inh	IL1B NFkB pot	IL1B cytotox
CC1CCCN(CC(=O)Nc2cccc([N+](=O)[O-])c2)C1 (stereo not given)	31.6*	.	.	.
O=C(NC1(C(F)(F)F)NC(=O)N(c2ccc(F)c(Cl)c2)C1=O)c1ccncc1 (stereo not given)	25.4	-0.7	-96.2	87.8*
CC1=CC(C2CC(=O)N(c3ccccc3C)C2=O)CC2C(=O)N(c3ccccc3C)C(=O)C12 (stereo not given)	10.2	.	.	.
COc1ccc(C(=O)Cc2ccc(OC)c(OC)c2)c(OC)c1	60.9*	9.2	-9.2	-0.3
COc1ccc(OC)c(NC(=S)NN2CCOCC2)c1	57.4*	-8.0	8.0	-27.3
O=C(Nc1cnc2ccccc2c1)c1cccc(-n2cnnn2)c1	12.7	0.1	-0.1	1.2
Cc1ccc(S(=O)(=O)CCC(=O)OCC(=O)c2ccc(C)c(C)c2)cc1	29.9*	.	.	.
CCOc1ccccc1NC(=O)CC1NCCNC1=O (stereo not given)	26.4	-7.0	7.0	-33.6
Cc1ccc(-n2c(C)cc(/C=N/NC(=O)c3ccc(CN4CCOCC4)cc3)c2C)cc1	70.9*	0.8	-0.8	40.3
CC(C)C1Cc2c(sc3[nH]c(=S)n(Cc4ccccc4)c(=O)c23)CO1 (stereo not given)	3.0	8.3	-8.3	-202.6
CCN(CC(=O)Nc1ccc(NC(C)=O)cc1)C(=O)/C=C/c1cccs1	44.3*	.	.	.
CCOC(=O)c1ccc2c(c1)nc(SCc1cn3ccsc3n1)n2CC	10.3	-14.7	14.7	-52.4
Cc1cccc(C(=O)N2CCc3cc(-c4nc(NC(=O)Cn5nnc6ccccc6c5=O)sc4C)ccc32)c1	33.4	.	.	.
O=C(CNC(=O)Cn1ccc2ccccc2c1=O)NCCCN1CCCCCC1	11.4	.	.	.
Cc1c(NC(=O)COC(=O)c2cc(-c3ccc(-c4ccccc4)cc3)nc3ccccc23)c(=O)n(-c2ccccc2)n1C	38.1*	.	.	.
O=C1CN(C(=O)COC(=O)CCSc2ccccc2Cl)c2ccccc2N1	26.8*	-22.5	22.5	-14.9
CCNc1cc2oc(=O)c(CN3CCOCC3)c(C)c2cc1C	42.9*	-3.2	3.2	7.7
CCCc1cc(=O)n2c([nH]c3ccccc32)c1C#N	5.2	35.8*	-35.8	-17.0
COc1ccc(S(=O)(=O)N(C(C)=O)c2ccc(OC(C)=O)c3ccccc23)cc1[N+](=O)[O-]	15.1	.	.	.
Cc1ccc(C(=O)COC(=O)CNS(=O)(=O)c2ccccc2)cc1[N+](=O)[O-]	10.4	-98.0	?	-25.1
COC(=O)c1ccc(O)c(Sc2cc(C(=O)OC)ccc2O)c1	12.9	-14.5	14.5	6.7
CC(C)CC(=O)O/N=C1\C(=O)N(Cc2ccc(Cl)cc2)c2ccc([N+](=O)[O-])cc21	7.8	-47.0	47.0*	91.9*
COc1ccc(S(=O)(=O)N(CC(=O)N2CCN(c3ccccc3)CC2)c2ccccc2)cc1	41.7*	0.8	-0.8	-88.0
CC(Sc1nc2c(c(=O)n(C)c(=O)n2C)n1Cc1cc2c(cc1Cl)OCO2)C(=O)O (stereo not given)	53.1*	-6.2	6.2	-37.0
O=C(CN1C(=O)c2ccccc2C1=O)Nc1sc2c(c1C(=O)NCc1ccco1)CCCC2	61.7*	-16.3	16.3	25.4
SMILES	Measles CPE	NFkB transloc inh	IL1B NFkB pot	IL1B cytotox
CCOC(=O)C(C(=O)Nc1nccs1)C1CCCCC1 (stereo not given)	3.7	-17.9	17.9	-1.1
Cc1ccc(OC(=O)Cn2c(C(F)(F)F)nc3ccccc32)cc1	4.5	-7.1	7.1	13.4
O=C(O)Cn1c(P(=O)(O)c2ccccc2)nc2ccccc21	6.8	-7.4	7.4	0.0
Nc1nc(SCC(=O)NCC2CCCO2)n[nH]1 (stereo not given)	8.2	3.4	-3.4	-71.8
CCc1c(C)nc2[nH]nc(NC(=O)C(F)(F)F)n2c1=O	51.0*	9.2	-9.2	7.7
COc1ccc(-c2cc(C(=O)OC(C)C(=O)Nc3c(C)n(C)n(-c4ccccc4)c3=O)c3ccccc3n2)cc1 (stereo not given)	27.8	.	.	.
Cc1nc2ncnn2c(C)c1CCC(=O)N1CCOCC1	6.9	1.1	-1.1	-4.4
CCOC(=O)N1CCN(C(=O)Cc2ccsc2)CC1	13.6	-1.2	1.2	-2.7
O=C(NC(c1ccccc1)C(Cl)(Cl)Cl)c1ccccc1 (stereo not given)	17.7	.	.	.
